Calb biofilm kill: kills Candida albicans biofilms | inhibition, % at 6 µM | C. albicans biofilm + clotrimazole, Alamar Blue | 0.14% of 85,000 active;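 active = inhibition above 20%; inactive = inhibition below 20%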;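 note: preformed 24 hr biofilms exposed to compound for 48 hr; 0% = biofilm without compound and 100% = blank killed by clotrimazole plus chlorhexidine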
HePTP inhibitor: human HePTP phosphatase inhibition | 0.64% of 110,000 active | recombinant HePTP phosphatase activity, OD absorbance | P35236 | inhibition, % at 20 µM; in the data active = inhibition above about 50%;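 note: plate controls were vehicle for no effect and reference inhibitor for full effect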
TNAP act mid DEA: activates human TNAP at intermediate phosphate acceptor concentration; purified TNAP, CDP-star luminescence, 100 mM DEA, 30 min; active compounds read high; scale: 0 levamisole-inhibited, 1 vehicle-only enzyme; activation factor at 20 µM; 64,000 tested, under 10 active;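 active = activation factor of at least 2 at 20 µM, relative to controls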
Target sequence (P05186 whole entry, looked up): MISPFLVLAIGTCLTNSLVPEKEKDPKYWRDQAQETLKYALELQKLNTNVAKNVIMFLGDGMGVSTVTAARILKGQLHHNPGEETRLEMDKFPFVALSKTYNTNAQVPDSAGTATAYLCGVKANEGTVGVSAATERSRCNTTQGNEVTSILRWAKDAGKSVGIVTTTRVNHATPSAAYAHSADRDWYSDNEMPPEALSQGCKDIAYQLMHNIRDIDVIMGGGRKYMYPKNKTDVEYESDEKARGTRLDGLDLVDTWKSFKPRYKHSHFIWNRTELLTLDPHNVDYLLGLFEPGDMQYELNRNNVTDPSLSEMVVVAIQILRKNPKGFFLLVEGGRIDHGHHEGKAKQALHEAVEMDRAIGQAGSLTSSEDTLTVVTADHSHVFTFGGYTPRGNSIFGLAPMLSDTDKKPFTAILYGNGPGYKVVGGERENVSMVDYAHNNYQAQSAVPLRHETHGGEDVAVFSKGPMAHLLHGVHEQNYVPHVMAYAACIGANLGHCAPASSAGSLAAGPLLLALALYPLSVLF
D1 allo mod: allosteric modulators of human D1 dopamine receptor | B-score at 10 µM | HEK293 D1, CRE-luciferase, dopamine EC30 potentiation; actives deviate in either direction | P21728 | 5.9% of 58,000 active;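 active = luminescence count or its row- and column-corrected plate score outside the 99.7% band of the plate's sample wells, on either side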
PLAP act: activates human placental alkaline phosphatase; 1.2% of 96,000 active; activation fold at 20 µM; P05187; purified PLAP enzyme, luminescent substrate read-out; active compounds read high; in the data active = activation fold above about 2
hDAT+cocaine: human DAT dopamine uptake with cocaine, either direction | Q01959 | AID 449768 | B-score at 10 µM | LLC-PK1 hDAT cells, [14C]-dopamine uptake with cocaine IC80; actives deviate in either direction | 1.3% of 110,000 active;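 active = Z score or B-score, a plate-position-corrected score, falls beyond the plate's 99.7% confidence bounds, in either direction; inactive = both scores lie inside the 99.7% bounds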;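 note: scored against the spread of the other compound wells on the same plate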
D1 mod confirm: D1 receptor (human) allosteric modulation, confirmed. shares compounds with D1 allo mod. HEK293 D1 CRE-luciferase, dopamine EC30 potentiation; active compounds read high. luminescence at 10 µM. 88% of 2,200 active. AID 642;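 active = luminescence in either of two replicates above the same-plate mean plus 3 SD of the low-dose dopamine control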
D1 ag no DA: D1 (human) signaling in absence of dopamine | HEK293 D1 CRE-luciferase, luminescence, no dopamine; active compounds read high | luminescence at 10 µM | shares compounds with D1 allo mod | 0.8% of 1,900 active; in the data active = luminescence above about 3900
Isoprot counter: alters isoproterenol CRE-luciferase response in HEK293 cells. luminescence at 10 µM. 63% of 2,200 active. HEK293 D1 CRE-luciferase, isoproterenol EC30 counter-screen; active compounds read high. AID 647. shares compounds with D1 allo mod;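 active = luminescence in either replicate above plate mean of wells with a partly effective reference agonist dose plus 3 SD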;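 note: isoproterenol raises cAMP through native beta-adrenoceptor Gs so signal bypasses D1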
* hit, by the source's call; x = not tested or not shown. Shown is part of a subset that was picked to be rich in hits.

SMILES | Calb biofilm kill | HePTP inhibitor | TNAP act mid DEA | D1 allo mod | PLAP act | hDAT+cocaine | others
CCOC(=O)c1sc(N)nc1-c1ccccc1 | 15 | -3 | 0.9 | 12* | x | -0.11 | D1 mod confirm=13660*;D1 ag no DA=1536;Isoprot counter=3220*
CCNc1nc(C)c2cc(Br)c(=O)n(CC)c2n1 | 8 | 3 | 0.9 | 15* | 0.9 | -0.69 | D1 mod confirm=24012*;D1 ag no DA=1832;Isoprot counter=6200*
Cc1cc(C(=O)N2CCc3ccccc32)n(-c2ccccc2)n1 | 2 | 6 | 0.9 | 5.8* | 1.2 | 0.48 | D1 mod confirm=10356*;D1 ag no DA=1556;Isoprot counter=3612*
CCOC(=O)c1cnc(-n2nc(C)cc2C)nc1NC(C)c1ccccc1 (stereo not drawn) | 1 | 10 | 0.9 | 8.3* | x | -0.23 | D1 mod confirm=9080*;D1 ag no DA=1572;Isoprot counter=3472*
COc1cc(C)c(CNc2ccccc2)cc1C | x | 10 | x | x | x | x
Cn1c(SCC(=O)N/N=C/c2ccc(O)cc2O)nc2ccccc21 | x | 12 | x | x | x | x
Cc1ccc(C(=O)NC(NC(=S)Nc2ccccc2)C(Cl)(Cl)Cl)cc1 (stereo not drawn) | x | 4 | x | x | x | x
COC(=O)Cn1nc(-c2ccccc2)c2ccccc21 | 11 | 8 | 0.9 | 2.5* | x | -0.33 | D1 mod confirm=5172;D1 ag no DA=1632;Isoprot counter=2536
Cn1c(=O)[nH]c(=O)c2c1nc(N1CCCCC1)n2CCOc1ccccc1 | -2 | -2 | 0.9 | 14* | 1.3 | 0.19 | D1 mod confirm=22140*;D1 ag no DA=1548;Isoprot counter=7868*
CCn1c(-c2ccsc2)nc2c1c(=O)[nH]c(=O)n2Cc1ccccc1 | 4 | 9 | 0.8 | 6.3* | 0.9 | 2.3 | D1 mod confirm=16576*;D1 ag no DA=1684;Isoprot counter=3544*
O=c1cc(-c2ccccc2)c2c([nH]1)CCCC2 | 6 | 0 | 1 | 5.3* | x | -0.37 | D1 mod confirm=7876*;D1 ag no DA=1792;Isoprot counter=2596
COc1ccc(/C=C/C(=O)Nc2ccc(I)cc2Cl)cc1 | x | -3 | x | x | x | x
CCCCOC(=O)c1cccc(NC(=O)c2ccc(OC)cc2)c1 | x | 104* | x | x | x | x
COc1ccc(CC(=O)Nc2cccc(-c3nnc(-c4ccco4)o3)c2)cc1 | x | 4 | 0.9 | x | 0.9 | -0.081
O=C(Cc1ccccc1)N1CCCC(c2nc(-c3ccc(S(=O)(=O)N4CCCC4)cc3)no2)C1 (stereo not drawn) | 1 | x | x | x | 1.2 | 0.52
Cc1ccnn2c(-c3ccccc3)c3c(=O)n(C)c(=O)n(C)c3c12 | 4 | 6 | 0.9 | 9.1* | 1 | -0.35 | D1 mod confirm=12160*;D1 ag no DA=1656;Isoprot counter=3604*
CCCSc1nc2c(cnn2-c2ccc(C)cc2)c(=O)[nH]1 | 6 | 1 | 0.8 | 10* | 1.2 | -0.89 | D1 mod confirm=20136*;D1 ag no DA=1696;Isoprot counter=3796*
COc1ccc(C(=O)/C=C/c2sccc2C)cc1OC | x | -14 | x | x | x | x
O=C(Nc1c(C(=O)N2CCCCCC2)cnn1-c1ccccc1)c1ccc(Br)cc1 | x | -7 | x | x | x | x
COc1ccc2nc(SCC(=O)N3CCCCCC3)c(C#N)cc2c1 | -1 | 5 | 0.9 | 3.5* | 1.2 | 0.34 | D1 mod confirm=10688*;D1 ag no DA=1852;Isoprot counter=3060
Cn1c(=O)[nH]c(=O)c2c1nc(N1CCCC1)n2CCCSc1nc2ccccc2o1 | 10 | -1 | 1 | 5.3* | 1.9 | 0.22 | D1 mod confirm=17352*;D1 ag no DA=2232;Isoprot counter=6260*
CCn1c(SCC(=O)Nc2ccc(C(=O)OC)cc2)nnc1-c1cccs1 | 1 | 5 | 0.9 | -0.21 | 0.9 | -1
CCCCNc1ncnc2c1cnn2-c1ccc(Cl)cc1 | 6 | 8 | 0.9 | -2 | 1.2 | 1.9
O=c1oc2ccccc2c2c1ncn2C1CCCCC1 | 5 | 7 | 1 | 7.4* | 1.1 | 0.045 | D1 mod confirm=20596*;D1 ag no DA=1756;Isoprot counter=4072*
CCOC(=O)c1ccc(N2NC(=O)/C(=C/c3cc(Cl)cc(Br)c3O)C2=O)cc1 | x | 6 | x | x | x | x
SMILES | Calb biofilm kill | HePTP inhibitor | TNAP act mid DEA | D1 allo mod | PLAP act | hDAT+cocaine | others
CCOC(=O)CSc1nnc(-c2ccco2)n1-c1ccccc1 | 7 | 1 | 1 | 0.59 | 1.2 | -0.47
O=c1[nH]c(/C=C/c2ccccc2O)c([N+](=O)[O-])c(=O)[nH]1 | x | 9 | x | x | x | x
CCOC(=O)c1ccccc1Nc1cc(C)nc2nc(C)nn12 | 0 | 5 | 0.9 | 1.8* | x | 0.22 | D1 mod confirm=10192*;D1 ag no DA=1536;Isoprot counter=4012*
COc1ccccc1C(=O)Nc1ccc2c(c1)OCO2 | 3 | 0 | 0.9 | x | 0.7 | -0.23
Cc1cc(SCC(=O)N2CCC(c3noc4ccc(F)cc34)CC2)nc2ccccc12 | 5 | 2 | 0.9 | 3.7* | 1 | 2 | D1 mod confirm=6804*;D1 ag no DA=1500;Isoprot counter=2672
COc1cc(-c2nnc3ccc4ccccc4n23)ccc1Oc1ccc([N+](=O)[O-])cc1 | x | 15 | x | x | x | x
Cc1cc(C)n(-c2nc3ccccc3nc2Nc2ccc(CC(=O)O)cc2)n1 | -9 | 4 | 1 | 21* | 1.4 | 0.49 | D1 mod confirm=7376*;D1 ag no DA=1728;Isoprot counter=2624
O=C1NC(=S)N/C1=C\c1ccc(F)c(Br)c1 | x | -7 | x | x | x | x
O=C(NCc1cccnc1)C1CC(c2ccc(F)cc2)=NO1 (stereo not drawn) | 1 | 5 | 0.8 | -0.38 | 1.1 | -0.072
COC(=O)c1c(-c2ccc(F)cc2)csc1NC(=O)c1ccco1 | 5 | 5 | 0.9 | 3.3* | 1 | -0.3 | D1 mod confirm=8568*;D1 ag no DA=1648;Isoprot counter=2716
COCCn1c(CN2CCN(c3ccc(OC)cc3)CC2)nc2c1c(=O)n(C)c(=O)n2C | 0 | 6 | 0.9 | 0.21 | 1.6 | 0.72
Cc1ccc(-c2cc(C(F)(F)F)n3ncc(C(=O)N4CCN(c5ccc(F)cc5)CC4)c3n2)cc1 | x | -4 | x | x | x | x
O=C(COc1ccc(Cl)cc1Br)N/N=C/c1cc([N+](=O)[O-])ccc1O | x | 5 | x | x | x | x
CCn1c(Sc2nc(C)nc3scc(-c4cccs4)c23)n[nH]c1=O | 6 | -2 | 1 | 8.1* | 1.6 | 3 | D1 mod confirm=15492*;D1 ag no DA=1856;Isoprot counter=3552*
COCc1cc(C)nc2sc(C(=O)N3CCN(c4ccccc4)CC3)c(N)c12 | -3 | 3 | 1 | 4.6* | 1.8 | 1.2 | D1 mod confirm=8080*;D1 ag no DA=1512;Isoprot counter=2904
O=C(c1cccn2c(=O)c3cc(Cl)ccc3nc12)N1CCN(Cc2ccc3c(c2)OCO3)CC1 | 9 | 3 | 0.9 | 3* | 1.3 | x | D1 mod confirm=6868*;D1 ag no DA=1600;Isoprot counter=2704
NC(=S)n1[nH]c(-c2ccc([N+](=O)[O-])cc2)c(N=Nc2ccc(O)cc2)c1=O | 2 | x | x | x | 0.7 | x
CCOCCCn1c(=NC(=O)c2cccnc2)c(C(=O)OCC)cc2c(=O)n3ccccc3nc21 | 4 | 9 | 1 | 3.3* | 1.3 | 0.38 | D1 mod confirm=10440*;D1 ag no DA=1560;Isoprot counter=3780*
C=CCn1c(-c2ccc(OCC)cc2)n[nH]c1=S | x | 1 | x | x | x | x
CCOC(=O)c1ccccc1NC(=O)c1cccs1 | 1 | 1 | 0.9 | 7.2* | 1 | -0.24 | D1 mod confirm=8864*;D1 ag no DA=1480;Isoprot counter=2972*
Cc1cccc(OCc2nnc(SCC(=O)N3c4ccccc4CC3C)n2C)c1C (stereo not drawn) | 11 | x | x | x | x | 2.2
COc1cccc(-c2nn(-c3ccccc3)cc2CO)c1 | 7 | 4 | 0.9 | 3.6* | 0.9 | -0.18 | D1 mod confirm=10836*;D1 ag no DA=1844;Isoprot counter=3120*
CC1=C(C(=O)Nc2ccccc2)C(c2cccc(O)c2)NC(=S)N1 (stereo not drawn) | x | -5 | x | x | x | x
CNC(=O)c1ccc2snnc2c1 | 8 | 10 | 0.9 | x | 1.2 | -0.23
COc1ccc(Cc2nnc(NC(=O)c3c(-c4ccccc4)noc3C)s2)cc1 | 8 | 7 | 0.9 | 3.3* | 1.2 | 2 | D1 mod confirm=6196*;D1 ag no DA=1588;Isoprot counter=2584
SMILES | Calb biofilm kill | HePTP inhibitor | TNAP act mid DEA | D1 allo mod | PLAP act | hDAT+cocaine | others
COc1ccc(C2N(c3ccccn3)C(=O)C3CCCN32)c(OC)c1 (stereo not drawn) | 1 | -5 | 1 | -0.11 | 1.3 | -1
COC(=O)c1cc(=O)n(Cc2ccco2)c(=Nc2ccc(F)c(Cl)c2)s1 | 8 | 6 | 0.9 | 7.4* | 1.2 | -0.73 | D1 mod confirm=8744*;D1 ag no DA=1432;Isoprot counter=2840
CCCCCn1c(N)c(C#N)c2nc3ccccc3nc21 | 3 | 7 | 0.9 | 5* | 1 | 0.33 | D1 mod confirm=13676*;D1 ag no DA=1656;Isoprot counter=3028
COc1ccc(Br)cc1C(=O)Nc1ccc2nn(-c3ccc(F)cc3)nc2c1 | x | -7 | x | x | x | x
COc1cc(C)c(Cl)c(C)c1S(=O)(=O)NCc1ccc2c(c1)OCO2 | -5 | 0 | 0.9 | -0.043 | 1 | -1.3
COc1ccc(CCNc2oc(-c3ccccc3OC)nc2C#N)cc1 | 6 | 1 | 0.8 | 0.61 | 0.8 | 1.4
